TEAD-YAP inh = TEAD-YAP interaction inhibition | 640,000 compounds, 1.4% hits | AID 1259422 | inhibition, % at 9.12 µM | HEK-TIYL cells, TEAD-Gal4/YAP UAS-luciferase luminescence; in the data active means inhibition above about 32%
FBW7 act = activators of human E3 ligase FBW7 | Q969H0 | AlphaScreen FBW7–phospho-cyclin E peptide binding, activator screen | normalized activity (activation), % at 26.1 µM | 650,000 compounds, 0.13% hits; in the data active means normalized activity above about 1.9%;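 further: purified mutant Fbw7 with reduced substrate affinity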
Target sequence (Q969H0 whole entry, looked up): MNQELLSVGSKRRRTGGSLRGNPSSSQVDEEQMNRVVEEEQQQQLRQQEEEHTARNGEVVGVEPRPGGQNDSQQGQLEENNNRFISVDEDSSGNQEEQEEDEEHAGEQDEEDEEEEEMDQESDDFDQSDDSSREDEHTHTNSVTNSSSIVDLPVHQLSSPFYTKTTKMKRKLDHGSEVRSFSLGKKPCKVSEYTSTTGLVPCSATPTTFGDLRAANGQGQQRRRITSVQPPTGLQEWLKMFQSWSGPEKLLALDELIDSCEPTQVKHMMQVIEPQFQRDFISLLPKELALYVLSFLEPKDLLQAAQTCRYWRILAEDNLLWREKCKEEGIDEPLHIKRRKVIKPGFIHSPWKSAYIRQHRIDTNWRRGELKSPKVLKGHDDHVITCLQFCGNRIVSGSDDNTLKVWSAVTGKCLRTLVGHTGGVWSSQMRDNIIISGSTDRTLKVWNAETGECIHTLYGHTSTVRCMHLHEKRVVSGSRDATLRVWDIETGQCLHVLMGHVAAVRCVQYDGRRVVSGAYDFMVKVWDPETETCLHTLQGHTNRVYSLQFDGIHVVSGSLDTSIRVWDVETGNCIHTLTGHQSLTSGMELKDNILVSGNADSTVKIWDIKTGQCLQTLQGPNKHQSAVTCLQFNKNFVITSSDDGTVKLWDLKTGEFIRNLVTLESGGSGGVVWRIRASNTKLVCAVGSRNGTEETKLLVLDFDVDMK
GPR151 ag = activators of human GPR151; Q8TDV0; PathHunter beta-arrestin GPR151 cells, luminescence; activation, % at 11.2 µM; 650,000 compounds, 1% hits; in the data active means activation above about 4.9%
MITF primary = human MITF inhibition, primary screen; AID 1259374; AlphaScreen MITF homodimerization, bead proximity signal; 650,000 compounds, 0.91% hits; inhibition, % at 2.6 µM; in the data active means inhibition above about 50%
GPR151 confirm = confirmation of human GPR151 activators. activation, % at 11.2 µM. GPR151 PathHunter beta-arrestin cells, luminescence, 90 min; % of EA-reagent control over plate median. 6,700 tested, under 10 active. shares compounds with GPR151 ag. AID 1508609;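 active means mean percent activation across replicates above the confirmation screen cutoff of 4.91%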
GPR119 counter = counter-screen for GPR151 activators: effect on human GPR119; shares compounds with GPR151 ag; GPR119 PathHunter beta-arrestin cells, luminescence, 90 min; 0 = compound-well median, 100 = enzyme-acceptor control; activation, % at 11.2 µM; 6,700 compounds, 0.3% hits; AID 1508611;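 active means mean percent activation in the counterscreen above 29.09%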;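 further: counterscreen on off-target GPR119 to flag nonselective hits from the GPR151 activator screen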
Numbers stand for hits; i = inactive; nt = not tested or not shown; ! = not confirmed by another sample. Sampled rows, rich in hits. Any-hit rate of the full collection: about 3.5%.

SMILES | TEAD-YAP inh | FBW7 act | GPR151 ag | MITF primary | GPR151 confirm | GPR119 counter
COc1cc(/C=C/C(=O)NCc2ccccn2)cc(OC)c1OC | i | i | i | i | nt | nt
Cc1cc(=O)n(CC(=O)NCc2csc(-c3ccccc3)n2)cn1 | i | i | i | i | nt | nt
Cc1ccc(C2=N/C(=C/c3ccc([N+](=O)[O-])cc3)C(=O)O2)cc1 | i | i | 7.9 | i | i | i
COc1ccc(NC(=O)CSc2nc3ccccc3c(=O)n2CCCC(=O)NCc2ccccc2)c(OC)c1 | i | i | 7.5 | i | i | i
Cc1cc(C(=O)N2CCC(c3nc4ccccc4s3)CC2)nn1C | i | i | i | i | nt | nt
CCCC(C)NC(=O)c1cc(-c2ccccc2)nc2ccccc12 (stereo unspecified) | i | i | i | i | nt | nt
Fc1ccc(Nc2ccn3ncc(-c4cccs4)c3n2)cc1Cl | i | i | i | i | nt | nt
CCn1c(SCc2cccnc2)nnc1C1CCCN(C(=O)C2CCC(OC)CC2)C1 (stereo unspecified) | i | i | i | i | nt | nt
NS(=O)(=O)c1ccc(NC(=O)COc2ncnc3scc(-c4ccccc4)c23)cc1 | i | i | 5.5 | i | i | i
Cn1c2ccccc2c(=O)c2c(=O)n(CCc3ccccc3)c(-c3ccco3)nc21 | i | i | 9.4 | i | i | i
N#Cc1cc(Oc2cccc3cccnc23)c([N+](=O)[O-])cc1C#N | i | i | i | i | nt | nt
O=C(CNC(=O)c1cccs1)OCc1c(F)cccc1Cl | i | i | i | i | nt | nt
COc1ccc(Br)cc1C(=O)O | i | i | i | i | nt | nt
CCCCN(/C=N/S(=O)(=O)c1ccccc1)CCCC | i | i | 11 | i | i | i
COc1ccc(Cl)cc1NC(=O)NCCN1CCN(c2ccccc2)CC1 | i | i | i | i | nt | nt
CCn1c(SCC(=O)Nc2ccc(C(C)=O)cc2)nnc1-c1ccco1 | i | i | i | i | nt | nt
CC(C)c1ccc(/C=C/c2cc(=O)n3ccsc3n2)cc1 | i | i | i | i | nt | nt
O=C1N/C(=C/c2ccco2)C(=O)N1c1cccc(Cl)c1 | i | i | 5.2 | i | i | i
COC(=O)c1ccccc1NC(=O)CN(c1cc(OC)ccc1OC)S(C)(=O)=O | i | i | 5.6 | i | i | i
COc1ccc(/C=C2\C=C(c3ccccc3)N(c3ccc(-c4ccccc4)cc3)C2=O)cc1 | i | i | 7.0 | i | i | i
CC1=C(C(=O)OC2CCCCC2)C(c2ccccc2OCc2ccccc2)C2=C(CCCC2=O)N1 (stereo unspecified) | i | i | i | i | nt | nt
COc1ccc(OC)c2c1sc(=NC(=O)c1ccco1)n2C | i | i | 5.3 | i | i | i
COc1ccc(Cl)cc1NC(=O)c1cc(S(=O)(=O)N2CCCCCC2)ccc1F | i | i | 5.7 | i | i | i
CC(C)N(C(=O)C(F)(F)F)C(C(=O)NC1CCCCC1)c1ccncc1 (stereo unspecified) | i | i | 5.8 | i | i | i
Cc1ccc(N(C(C)C(=O)NC2CCCCC2)S(C)(=O)=O)cc1C (stereo unspecified) | i | i | 6.6 | i | i | i
SMILES | TEAD-YAP inh | FBW7 act | GPR151 ag | MITF primary | GPR151 confirm | GPR119 counter
CCOc1ccc2cc(C3CC(c4ccc(C)cc4)=NN3S(C)(=O)=O)c(Cl)nc2c1 (stereo unspecified) | i | i | i | i | nt | nt
CCCCc1ccc(C2=N/C(=C\c3cccs3)C(=O)O2)cc1 | i | i | i | i | nt | nt
COc1ccc(-c2cccc3cnc(Nc4ccc(-n5cnc(N6CCOCC6)n5)cc4)nc23)cc1F | i | i | i | i | nt | nt
O=C(CSCc1ccccc1)N1CCC(Cc2ccccc2)CC1 | i | i | 6.0 | i | i | i
COC(=O)NCC12CC3CC(CC(C3)C1)C2 | i | i | 8.9 | i | i | i
CN(C)CCOc1cc(-c2cn[nH]c2)ccc1NC(=O)C(O)c1ccc(F)cc1 (stereo unspecified) | i | i | i | i | nt | nt
O=C(NC1(C(=O)Nc2ccc(Br)cc2)CCCCC1)c1cccc(O)c1 | i | i | 5.5 | i | i | i
Brc1cccc(CN2CCOCC2)c1 | i | i | i | i | nt | nt
